Gli-Sufu antag – blocks Gli-Sufu signaling in a luciferase reporter | Sufu-KO-LIGHT fibroblasts, Gli luciferase reporter luminescence | inhibition, % at 5 µM | actives 0.74% (n = 340,000) | AID 588413;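 active = inhibition above about 55%, limit read from the data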;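 also: 0% = DMSO-treated cells and 100% = wells with medium but no cells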
H9c2 TAG inh – reduces triacylglycerol accumulation in H9c2 cells; Nile Red lipid (TAG) fluorescence; cells loaded with 200 µM oleic acid; inhibition, % at 12.5 µM; actives 0.66% (n = 230,000); AID 651582;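 active = pattern-corrected inhibition of lipid staining of at least 50% with the nuclear-stain viability signal not falling by more than 50%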;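 also: 0% = DMSO wells and 100% = triacsin C control wells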
Shn3 inh set2 – Schnurri-3 reporter inhibition in Clone20 osteoblasts; Clone20 osteoblast Shn3 3'UTR firefly luciferase, 24 h; inhibition, % at 12.5 µM; actives 0.52% (n = 360,000); AID 588674;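 active = mean inhibition of at least 75% with every replicate also reaching 75%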;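 also: 0% = median of neutral control wells and 100% = pilot-screen positive control compound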
aSyn 5UTR inh – 5' untranslated region of α-synuclein, MLPCN primary screen; alpha-synuclein 5'UTR reporter, inhibitor activity; actives 0.82% (n = 300,000); AID 1813; inhibition, % (tested at 7.5 µM); in the data active = inhibition above about 60%;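 also: H4 neuroglioblastoma cells stably carrying SNCA 5'UTR luciferase fusion; 0% = DMSO wells and 100% = positive control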
Jurkat NFkB inh – lowers PMA/ionomycin-induced NF-kB signal in Jurkat cells; actives 0.53% (n = 330,000); PMA/ionomycin-induced NF-kB luciferase reporter, luminescence; inhibition, % at 4 µM; in the data active = inhibition above about 50%
697 NFkB inh – inhibitors of the PMA/ionomycin-induced NF-kB reporter in 697 B cells; inhibition, % at 4 µM; AID 435022; 697 B-cell NF-kB luciferase reporter, 16 h; actives 0.33% (n = 330,000); in the data active = inhibition above about 35%
* marks the source's active call; other numbers are inactive results; ? = inconclusive; / = no result given. A selection: hits, their analogues and other compounds. The true share with any hit is near 2.3%.

SMILES	Gli-Sufu antag	H9c2 TAG inh	Shn3 inh set2	aSyn 5UTR inh	Jurkat NFkB inh	697 NFkB inh
O=C(CNc1ccc2c(c1)OCO2)N/N=C\c1cn(Cc2ccccc2)c2ccccc12	1	/	-19	81*	8	7
COc1cc(CN2CCCC(N3CCN(c4ccccc4C)CC3)C2)cc(Cl)c1O (stereo not drawn)	24	/	22	-4	5	-6
Nc1nc(CCl)nc(Nc2ccc3ccccc3c2)n1	-6	79*	-72	23	/	/
CC(C)CC(N)c1csc(NC(=O)C(c2ccccc2)c2ccccc2)n1 (stereo not drawn)	/	123	69	/	/	/
C[C@@]12C(=O)Nc3cc(F)c(F)cc3C(=O)N1[C@H]1c3cc(Cl)ccc3OC[C@@H]1[C@@H]2c1ccccc1	17	63*	25	/	15	16
COC(=O)c1cc(C#N)c(N2CCOCC2)nc1C	-3	-8	-1	4	-15	13
CC(C)(C)c1cc(NC(=O)C2(C)CCN2C(=O)C2(c3ccccc3)CC2)no1 (stereo not drawn)	/	23	17	/	/	/
CCc1ccn2cc(-c3cc(-c4ccccc4)no3)nc2c1	56*	10	30	94*	29	-32
O=C(c1cc(-c2ccc(F)cc2)on1)N1CCCCCC1	-116	/	-131	29	-132	-162
C=C1CCN(C(C(=O)OC)C(C)C)S(=O)(=O)c2ccccc21 (stereo not drawn)	9	-3	-5	7	18	25
COc1ccc(F)cc1CN1CCN(c2ncnc3scc(-c4ccccc4)c23)CC1	14	0	48	98*	11	1
O=C(Cc1cccc(C(F)(F)F)c1)Nc1ccccc1	-4	-9	-3	-8	4	28
O=C(N/N=C/c1cc([N+](=O)[O-])ccc1Cl)c1cnccn1	-5	33	-6	81*	30	9
COC(=O)C1=C(C)N(c2ccc(S(N)(=O)=O)cc2)C(=O)C1	-3	-6	-1	4	-4	12
COc1ccc(NC(=O)c2cc3ccccc3cc2OC)cc1	-11	/	-61	-168	-92	-136
Clc1ccc2c(c1)-c1nnc(Br)n1-c1ccccc1S2	5	-3	4	16	-3	-18
N#CC1=C(N)Oc2n[nH]c(-c3cccs3)c2C1c1ccco1 (stereo not drawn)	8	-9	8	-2	21	21
O=C(OCCN1C(=O)c2cccc3c(N4CCOCC4)ccc(c23)C1=O)c1ccccc1Cl	31	-18	86*	-30	/	/
CC1CCCN(C(=O)c2ccc3c(c2NCCO)C(=O)c2ccccc2C3=O)C1 (stereo not drawn)	26	90*	16	37	4	-7
O=S(=O)(c1ccc(Cl)cc1)N1CCN(Cc2c[nH]c3ccccc23)CC1	5	/	9	17	-9	13
CC(=O)c1cccc(OCC(O)CNCC2COc3ccccc3O2)c1 (stereo not drawn)	11	/	-5	-4	1	-3
O=C(CCl)Nc1cn(-c2ccccc2)nc1-c1ccc(F)cc1	6	47	96*	-19	-1	-2
CC1=CC(=C(C#N)c2nc3ccccc3s2)C=C(C)N1c1ccc(F)cc1	-8	17	-24	-22	-39	-33
CN1CCN(S(=O)(=O)c2ccc(Sc3nnnn3-c3ccccc3)c([N+](=O)[O-])c2)CC1	-2	67	87*	-22	16	15
COc1cc(OC)cc(C(=O)NCC(=O)OCC(=O)c2cc(C)n(Cc3ccco3)c2C)c1	2	/	-81	-4	4	9
SMILES	Gli-Sufu antag	H9c2 TAG inh	Shn3 inh set2	aSyn 5UTR inh	Jurkat NFkB inh	697 NFkB inh
Cc1nc(CCNC(=O)CC2C(=O)NCCN2Cc2ccccc2)nc2c1CCC2 (stereo not drawn)	-10	8	-74	22	7	1
CC(=O)C(C)n1c(CN(C)Cc2ccccc2)nc2c1c(=O)n(C)c(=O)n2C (stereo not drawn)	5	/	47	7	10	-3
OCC1CCCCN1CCNCc1cn[nH]c1-c1cccc2ccccc12 (stereo not drawn)	4	-4	-34	-23	6	9
NC(=O)c1ccc(N2CCCCCC2)c([N+](=O)[O-])c1	18	/	-4	-10	8	9
COc1ccccc1/C=C1\CCCC2=C1Nc1nnnn1C2c1ccccc1OC (stereo not drawn)	7	/	91*	/	/	/
COc1ccc(OC)c(CN2CCN(C(=O)CN3C(=O)NC4(CCCC4)C3=O)CC2)c1	-1	-5	-8	16	-5	-10
COc1ccc2c(c1)C(C)=CC(C)(C)N2S(=O)(=O)c1ccc(NC(C)=O)cc1	47	21	1	71*	45	-54
Cc1ccccc1-c1nc(-c2ccccn2)no1	-36	-6	40	95*	-42	-134
NC(=S)NN=C1c2cc(Cl)ccc2-c2c1cc(Cl)cc2[N+](=O)[O-]	21	5	17	/	/	/
COc1ccc(CCNC(=O)c2cc3c(=O)n4ccccc4nc3n(CCCN3CCOCC3)c2=N)cc1	28	/	13	-39	35	-16
O=C1/C(=N\S(=O)(=O)c2cccs2)C([n+]2ccc(CCCc3ccccc3)cc2)=C([O-])c2ccccc21	3	16	/	91*	28	-5
CC(=O)OCCc1c2ccccc2c(CCCN(C)C)c2ccccc12	37	12	-23	103*	17	-27
COc1cccc(/C=N/NC(=O)c2c(-c3ccccc3)noc2C)c1O	25	29	88*	?	14	-14
COc1cc2cc(-c3ccc(OC)c(OC)c3C)nc(N)c2cc1OC	46	43	/	96*	47	-13
O=C(O)c1cccc(Nc2nc3ccccc3nc2NS(=O)(=O)c2ccc(F)cc2)c1	-18	-1	-22	/	-7	-3
CCOCCCNC(=O)c1cc(C)nn1-c1ccccc1	3	-8	7	15	11	6
CC1=[N+](C)c2c(ccc3cccnc23)C1(C)C	87*	-5	93*	/	/	/
Cc1nc2cc(-c3ccccc3)sc2c(=O)n1N	34	10	73	111*	35	9
O=Cc1[nH]c2ccccc2c1N(C(=O)CCl)c1ccc([N+](=O)[O-])cc1	4	-1	/	84*	6	-12
CCN(CC)C(=S)Sc1c(-c2ccccc2)c2cc(Cl)ccc2[nH]c1=O	0	-58	87*	32	4	-14
OCCNc1nc(Nc2ccc(Cl)cc2)nc(N2CCCC2)n1	13	19	87*	22	-7	-14
COc1ccc(/C=C2\SC(=O)N(CCC(=O)Nc3ccccc3)C2=O)cc1OC	6	/	0	82*	4	17
CCCCCC1CC1C(=O)N/N=C/c1ccc(N(C)C)cc1 (stereo not drawn)	-26	8	89*	-18	2	-3
O=C(NCc1nnc(SCC(=O)N2CCOCC2)o1)c1cccs1	-1	/	1	-1	-23	-22

From PubChem BioAssay
